Screening data from PubChem BioAssay.
Sampled rows, rich in hits. Any-hit rate of the full collection: about 1.3%.
NR2F2 inh: NR2F2 transcriptional activity inhibitors, primary screen, cell-based, luciferase reporter, HEK293T, luminescence | HEK293T NGFI-A luciferase reporter | inhibition, % at 8.6 µM | actives 0.7% (n = 370,000);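 active means inhibition above a per-plate cutoff, mean inhibition of test wells between control levels plus 3 SD, cut at about 38% in these data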;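 further: cells cotransfected with COUP-TFII expression vector driving the NGFI-A reporter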
NCOA1 inh: SRC1 coactivator transcriptional activity inhibitors, primary screen, cell-based, luminescence | Nuclear receptor coactivator 1 (Homo sapiens), Q15788 | HEK293 GAL4-SRC1 luciferase reporter | inhibition, % at 3.6 µM | actives 0.12% (n = 360,000) | AID 588354, 2011;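 active means inhibition above the campaign mean plus 3 SD, with each screening campaign given its own cutoff, cut at about 60% in these data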
Gli-Sufu antag: Gli-Sufu pathway antagonists, primary screen, luciferase luminescence, Sufu-KO-LIGHT cells, uHTS; Sufu-KO-LIGHT fibroblasts, Gli luciferase reporter luminescence; inhibition, % at 5 µM; actives 0.74% (n = 340,000);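 active means inhibition above about 55%, limit read from the data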
NCOA2 inhibitor: inhibition of GAL4-SRC2 driven luciferase reporter, primary screen, SRC2 inhibitor project, cell-based, luminescence; AID 651957, 2012; Nuclear receptor coactivator 2 (Homo sapiens), Q15596; actives 0.17% (n = 370,000); HEK293 GAL4-SRC2 luciferase reporter; inhibition, % at 9 µM;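 active means inhibition above the mean inhibition of all tested compounds plus 3 SD, set per campaign, cut at about 52% in these data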
LRH-1 inv ag: LRH-1 (NR5A2) inverse agonists, primary screen, cell-based, luminescence, HEK293T, StAR-luciferase reporter. Nuclear receptor subfamily 5 group A member 2 (Homo sapiens), O00482. LRH-1 transfected, 24 h. inhibition, % at 3.6 µM. actives 0.13% (n = 360,000);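 active means inhibition above the mean inhibition of all tested compounds plus 3 SD, cut at about 73% in these data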
NCOA3 inh: SRC3 coactivator transcriptional activity inhibitors, primary screen, cell-based, luminescence; Nuclear receptor coactivator 3 (Homo sapiens), Q9Y6Q9; inhibition, % at 3.6 µM; AID 588352, 2011; actives 0.17% (n = 360,000); HEK293 GAL4-SRC3 luciferase reporter;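 active means inhibition above a per-campaign cutoff, the mean of all compounds plus 3 SD, cut at about 60% in these data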;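 further: higher means less SRC3-driven luciferase light from the GAL4 reporter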
Target sequence (Q9Y6Q9 whole entry, looked up, the tested form may be a part): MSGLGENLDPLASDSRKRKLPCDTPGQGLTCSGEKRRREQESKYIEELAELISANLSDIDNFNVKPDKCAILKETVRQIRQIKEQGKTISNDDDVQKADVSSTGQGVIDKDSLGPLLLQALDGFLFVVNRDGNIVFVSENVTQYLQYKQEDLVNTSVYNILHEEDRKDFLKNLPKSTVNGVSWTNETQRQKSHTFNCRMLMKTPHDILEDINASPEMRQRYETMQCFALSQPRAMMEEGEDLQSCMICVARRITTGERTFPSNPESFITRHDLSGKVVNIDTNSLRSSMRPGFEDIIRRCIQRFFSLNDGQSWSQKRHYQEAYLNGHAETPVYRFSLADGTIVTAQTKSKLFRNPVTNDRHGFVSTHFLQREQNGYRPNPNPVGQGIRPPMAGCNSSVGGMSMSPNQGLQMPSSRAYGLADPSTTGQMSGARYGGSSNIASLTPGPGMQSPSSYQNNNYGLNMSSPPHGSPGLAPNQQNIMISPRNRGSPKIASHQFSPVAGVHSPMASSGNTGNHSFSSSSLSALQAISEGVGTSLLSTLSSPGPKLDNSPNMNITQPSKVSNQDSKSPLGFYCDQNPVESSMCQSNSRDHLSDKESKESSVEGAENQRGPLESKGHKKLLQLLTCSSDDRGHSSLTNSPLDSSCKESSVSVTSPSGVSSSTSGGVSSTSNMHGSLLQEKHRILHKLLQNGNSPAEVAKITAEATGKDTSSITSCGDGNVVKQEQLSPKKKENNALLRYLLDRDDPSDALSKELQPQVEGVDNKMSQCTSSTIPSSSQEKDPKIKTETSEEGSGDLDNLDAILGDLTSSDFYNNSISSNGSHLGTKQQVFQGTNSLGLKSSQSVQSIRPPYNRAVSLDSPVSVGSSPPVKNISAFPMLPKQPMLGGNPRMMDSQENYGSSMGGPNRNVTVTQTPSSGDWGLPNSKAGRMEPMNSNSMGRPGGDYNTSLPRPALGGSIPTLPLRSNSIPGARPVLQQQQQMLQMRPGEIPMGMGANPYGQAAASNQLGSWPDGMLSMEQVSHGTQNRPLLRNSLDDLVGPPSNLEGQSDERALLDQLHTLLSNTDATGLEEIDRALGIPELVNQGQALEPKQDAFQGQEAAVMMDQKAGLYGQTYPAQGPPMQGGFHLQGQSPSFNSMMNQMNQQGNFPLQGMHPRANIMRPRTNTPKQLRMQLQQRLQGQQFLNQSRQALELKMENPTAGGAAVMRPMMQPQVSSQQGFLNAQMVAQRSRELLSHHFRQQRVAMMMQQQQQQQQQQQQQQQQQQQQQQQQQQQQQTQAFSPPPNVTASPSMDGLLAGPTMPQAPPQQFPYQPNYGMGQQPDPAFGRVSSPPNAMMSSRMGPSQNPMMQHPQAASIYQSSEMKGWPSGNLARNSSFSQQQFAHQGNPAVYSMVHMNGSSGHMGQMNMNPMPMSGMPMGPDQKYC
VP16 Luc counter: Gal4-VP16 luciferase reporter inhibitors, counter-screen for COUP-TFII antagonist project, cell-based, luminescence, HEK293; shares compounds with NR2F2 inh; AID 687007, 2013; actives 25% (n = 2,500); inhibition, % at 8.5 µM; in the data active means inhibition above about 13%
NR2F2 inh conf: NR2F2 transcriptional activity inhibitors, confirmation, cell-based, luciferase reporter, HEK293, triplicate | AID 687008, 2013 | shares compounds with NR2F2 inh | HEK293 NGFI-A luciferase reporter, luminescence | actives 45% (n = 2,500) | inhibition, % at 8.5 µM;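 active means mean inhibition over three repeats above a set limit taken from the earlier primary screen, cut at about 38% in these data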
Of the large screens only hits and unclear results are named; the others gave an inactive call (follow-up assays come after a bar, where shown); ! = repeats disagree.

O=C(CSc1nnc(-c2cccnc2)n1-c1ccc(Cl)cc1)Nc1ccc(S(=O)(=O)Nc2nccs2)cc1	none (no result: NCOA1 inh, Gli-Sufu antag, LRH-1 inv ag, NCOA3 inh)
O=C(NCCc1ccccc1)OCc1cn(Cc2ccc(Cl)cc2)nn1	none (no result: NCOA1 inh, Gli-Sufu antag, LRH-1 inv ag, NCOA3 inh)
CC1OC(CC(=O)O)CC2=C1C(=O)c1c(O)cccc1C2=O (stereo not drawn)	NR2F2 inh 105, NCOA1 inh 70, Gli-Sufu antag 91, NCOA2 inhibitor 96, LRH-1 inv ag 97, NCOA3 inh 93 | VP16 Luc counter 98 | NR2F2 inh conf 110
O=C(c1cc2nc(C3CC3)cc(C(F)(F)F)n2n1)N1CCCC1	none
CCc1cc(-c2nnn(CCC3COCCO3)c2CC)ccc1-c1cn(Cc2ccccc2)nn1 (stereo not drawn)	NR2F2 inh 66 (no result: Gli-Sufu antag) | VP16 Luc counter inactive | NR2F2 inh conf inactive
CCOC(=O)c1cccc(NC(=O)CN(C)S(=O)(=O)c2ccc(F)cc2)c1	none (no result: NCOA1 inh, Gli-Sufu antag, LRH-1 inv ag, NCOA3 inh)
O=C(Nc1ccc(F)cc1)Nc1cc(OCC(F)(F)F)cc(OCC(F)(F)F)c1	NR2F2 inh 76 | VP16 Luc counter 17 | NR2F2 inh conf 79
Cc1ccccc1CN1CCCCC(NC(=O)c2ccc(COc3ccccc3)cc2)C1=O (stereo not drawn)	NR2F2 inh 68 (no result: NCOA1 inh, Gli-Sufu antag, LRH-1 inv ag, NCOA3 inh) | VP16 Luc counter inactive | NR2F2 inh conf 49
O=C(CCCCCN1C(=O)C2C3C=CC(C3)C2C1=O)N1CCN(c2ncccn2)CC1 (stereo not drawn)	none (no result: NCOA1 inh, Gli-Sufu antag, LRH-1 inv ag, NCOA3 inh)
CC(=O)N1CCCN(C(=O)C2CCN(c3ncnc4c3sc3cccc(F)c34)CC2)CC1	none (no result: NCOA1 inh, Gli-Sufu antag, LRH-1 inv ag, NCOA3 inh)
CCc1c(C)nc2ccc(Br)cc2c1SCCC#N	NR2F2 inh 38, NCOA1 inh 65, NCOA3 inh 64 | VP16 Luc counter inactive | NR2F2 inh conf inactive
O=C(CSc1nnc(COc2ccccc2)n1-c1ccccc1)Nc1ccc2c(c1)OCO2	none (no result: NCOA1 inh, Gli-Sufu antag, LRH-1 inv ag, NCOA3 inh)
O=Nc1ccc(O)c2ncccc12	NR2F2 inh 54 | VP16 Luc counter inactive | NR2F2 inh conf 41
C[C@H](O)[C@@H]1CN2CCc3c([nH]c4c(-c5ccccc5)cccc34)[C@@H]2C[C@@H]1N(C)C(=O)c1ccco1	none (no result: NCOA1 inh, Gli-Sufu antag, LRH-1 inv ag, NCOA3 inh)
CCC(=O)N1CCc2cc(Br)c(S(=O)(=O)NC3CCN(Cc4ccccc4)CC3)cc21	none (no result: NCOA1 inh, Gli-Sufu antag, LRH-1 inv ag, NCOA3 inh)
COc1ccc(C(=O)C2CCN(C(=S)NCCc3ccc(OC)c(OC)c3)CC2)cc1	NR2F2 inh 44 | VP16 Luc counter inactive | NR2F2 inh conf inactive
Clc1ccc(-c2cc(-c3nnc4sc(Cc5cccs5)nn34)[nH]n2)cc1	none (no result: NCOA1 inh, Gli-Sufu antag, LRH-1 inv ag, NCOA3 inh)
Cc1nc(-c2ccc(NC(=O)c3ccco3)cc2)cs1	NR2F2 inh 41 | VP16 Luc counter inactive | NR2F2 inh conf inactive
COc1cc2cc(C(=O)Nc3ccc4c(c3)OCCO4)[nH]c2cc1OC	NR2F2 inh 48 | VP16 Luc counter inactive | NR2F2 inh conf inactive
CCN(CC)C(=O)CC[C@@H]1CC[C@]2(CCCN(C(=O)C3CCCCC3)C2)O1	none (no result: NCOA1 inh, Gli-Sufu antag, LRH-1 inv ag, NCOA3 inh)
Cc1ccc(CN(C(=O)Cc2cccs2)C(C(=O)NC2CCCC2)c2ccncc2)cc1 (stereo not drawn)	none
c1ccc(CNc2ncnc3ccccc23)cc1	NR2F2 inh 64 | VP16 Luc counter inactive | NR2F2 inh conf 53
CCCCCCCCCCn1c2c(c(=N)c3c1CCC3)CCC2	NR2F2 inh 81, NCOA1 inh 70, Gli-Sufu antag 92, LRH-1 inv ag 96, NCOA3 inh 79 | VP16 Luc counter 21 | NR2F2 inh conf 79
C(=N\Nc1ccc2ccccc2n1)/c1ccc2c(c1)OCCO2	NR2F2 inh 64 | VP16 Luc counter 38 | NR2F2 inh conf 70
Cc1ccc(-c2cc(N)n[nH]2)cc1	none
O=C(CN1CCN(Cc2ccc(Cl)cc2)C1=O)NCCCN1CCOCC1	none
COc1cccc(-c2nnc(SCC(=O)Nc3ccc(Oc4ccccc4)cc3)n2Cc2ccco2)c1	none (no result: NCOA1 inh, Gli-Sufu antag, LRH-1 inv ag, NCOA3 inh)
CCC(C)NC(=O)CNc1nnnn1-c1ccccc1 (stereo not drawn)	none (no result: NCOA1 inh, Gli-Sufu antag, LRH-1 inv ag, NCOA3 inh)
COc1ccc2c(c1)CN1C(=O)N(Cc3ccc(F)cc3)S(=O)(=O)CC21 (stereo not drawn)	none (no result: NCOA1 inh, Gli-Sufu antag, LRH-1 inv ag, NCOA3 inh)
Cc1nc(-c2ccc(C(=O)Nc3cccc(F)c3)cc2)cs1	NR2F2 inh 56 | VP16 Luc counter inactive | NR2F2 inh conf inactive
O=C(Nc1cccc(C(F)(F)F)c1)c1ccc2sc([C@H]3C[C@H](O)[C@@H](CO)O3)nc2c1	NR2F2 inh 57.9 (no result: Gli-Sufu antag) | VP16 Luc counter inactive | NR2F2 inh conf inactive
Fc1ccc(CC2CCN(c3ncnc4sccc34)CC2)cc1	NR2F2 inh 74 (no result: NCOA1 inh, Gli-Sufu antag, NCOA2 inhibitor, LRH-1 inv ag, NCOA3 inh) | VP16 Luc counter inactive | NR2F2 inh conf 54
CCOC(=O)N1CCN(C(=S)NC)CC1	none
O=C(COc1ccc2ccccc2c1)Nc1ccncc1	NR2F2 inh 47 | VP16 Luc counter inactive | NR2F2 inh conf inactive
Cc1ccc(CN2CCCCC(NC(=O)Cc3cccs3)C2=O)cc1 (stereo not drawn)	none (no result: NCOA1 inh, Gli-Sufu antag, LRH-1 inv ag, NCOA3 inh)
Cc1cc(CN(C)C(=O)c2cc(COc3ccc4ncccc4c3)on2)on1	NR2F2 inh 55 | VP16 Luc counter inactive | NR2F2 inh conf 43
COc1ccc(Oc2ccc3c(C(F)(F)F)cc(C(F)(F)F)nc3n2)cc1	none
CCC(=O)OCCCN1CCC2(CCC(c3ccccc3)CC2)C1=O (stereo not drawn)	none (no result: NCOA1 inh, Gli-Sufu antag, LRH-1 inv ag, NCOA3 inh)
COC(=O)c1cc(N/C(N)=N/c2nc(C)cc(C)n2)cc(C(=O)OC)c1	NR2F2 inh 42 (no result: Gli-Sufu antag) | VP16 Luc counter inactive | NR2F2 inh conf inactive
CC1(C)CC(=O)N(CC(=O)N2CCN(c3cccc(Cl)c3Cl)CC2)c2ccccc2S1(=O)=O	none (no result: NCOA1 inh, Gli-Sufu antag, LRH-1 inv ag, NCOA3 inh)
COc1ccc(CN2CCN(C(=O)c3ccc(S(=O)(=O)N4CCCCCC4)cc3)CC2)cc1	NR2F2 inh 63 | VP16 Luc counter inactive | NR2F2 inh conf 48
Cc1ccc(NC(=O)c2cc(-c3cc(Cl)ccc3C)n[nH]2)cc1NS(C)(=O)=O	NR2F2 inh 50.3 (no result: Gli-Sufu antag) | VP16 Luc counter inactive | NR2F2 inh conf 40.8
